High-throughput results (PubChem)
A selection: hits, their analogues and other compounds. The true share with any hit is near 3.7%.
Rce1 inhib = inhibitors of yeast Ras-converting enzyme | yeast membranes, quenched prenylated peptide cleavage fluorescence | calls only | hit rate 0.27% among 290,000;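 active = fall in fluorescence gain of 50% or more versus controls, with final raw signal at or below 3038400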;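 note: plate controls were neutral control wells for no effect and wells lacking membranes for full effect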
Target sequence (Q03530 whole entry, looked up): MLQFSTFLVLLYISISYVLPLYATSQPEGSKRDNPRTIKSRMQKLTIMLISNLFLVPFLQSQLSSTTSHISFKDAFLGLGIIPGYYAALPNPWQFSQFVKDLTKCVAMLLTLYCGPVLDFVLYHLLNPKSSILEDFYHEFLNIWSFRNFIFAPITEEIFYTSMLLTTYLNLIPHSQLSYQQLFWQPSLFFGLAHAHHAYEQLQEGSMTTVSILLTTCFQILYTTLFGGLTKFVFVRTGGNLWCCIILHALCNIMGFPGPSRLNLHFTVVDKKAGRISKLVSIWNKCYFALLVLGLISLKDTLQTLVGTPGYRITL
PfHsp90 set2 = growth inhibition of yeast expressing Plasmodium Hsp90 | hit rate 0.32% among 310,000 | inhibition, % at 9.4 µM | S. cerevisiae expressing PfHsp90, BacTiter-Glo ATP, 48 h; yeast lacking PDR1 and PDR3 efflux regulators;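 active = every replicate shows inhibition above about 80%, whatever the replicate mean, limit read from the data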;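 note: 0% = DMSO neutral controls and 100% = 20 µM radicicol positive controls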
TIM10 inh = TIM10 yeast growth inhibition; inhibition, % at 10 µM; S. cerevisiae TIM10 strain growth, BacTiter-Glo luminescence, 24 h; hit rate 1.4% among 330,000;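 active = inhibition of 40% or more at the single tested concentration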;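 note: wild-type TIM10 isogenic control strain grown at permissive 25 °C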
tim10-1 inh = tim10-1 yeast growth inhibition | S. cerevisiae tim10-1 ts strain growth, BacTiter-Glo, 24 h | inhibition, % at 20 µM | hit rate 2.2% among 330,000 | AID 463190;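 active = inhibition of at least 40%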;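 note: mutant grown at 25 °C; 0% = DMSO wells with yeast and 100% = wells holding no yeast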
tim23-1 inh = tim23-1 yeast growth inhibition; inhibition, % at 20 µM; S. cerevisiae tim23-1 growth, BacTiter-Glo luminescence, 24 h; AID 463212; hit rate 1.3% among 330,000;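 active = growth inhibition of the mutant yeast at or above 50%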;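 note: temperature-sensitive mutant grown at 25 °C; plate controls were DMSO-treated mutant yeast for no effect and medium wells lacking yeast for full effect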
tim10 confirm = TIM10 yeast growth inhibition, confirmed; AID 463215; hit rate 63% among 4,600; S. cerevisiae tim10 strain growth, BacTiter-Glo luminescence, 24 h; inhibition, % at 10 µM; shares compounds with TIM10 inh;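 active = inhibition of yeast growth at or above a set limit in either of two replicates at 10 µM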;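 note: this counterscreen used the strain with wild-type TIM10; 0% = yeast with DMSO and 100% = medium wells lacking yeast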
* marks the source's active call; other numbers are inactive results; i = inactive; nt = no result given.

SMILES | Rce1 inhib | PfHsp90 set2 | TIM10 inh | tim10-1 inh | tim23-1 inh | tim10 confirm
COc1cc(NC(=O)c2cc([N+](=O)[O-])ccc2NC(=O)CN2CCN(c3ccccn3)CC2)cc(OC)c1 | i | -9 | 11 | 17 | 10 | nt
Cc1cc(NC(=O)CSc2nccn2C)no1 | i | 11 | -5 | 3 | 16 | nt
Cc1ccc(-n2cc3c(-c4cccc(Br)c4)nnc(C)c3n2)cc1 | i | 5 | 44* | 35 | 41 | 31*
O=S(=O)(Nc1cc(Cl)ccc1N1CCCCC1)c1cccs1 | i | 32 | 40* | 37 | 33 | 20
CCCCNC(=O)Nc1nc2ccc(CC)cc2s1 | i | nt | 40 | 35 | 28 | 30
CC(C)(C)c1cc(NC(=O)COC(=O)c2nccnc2N)n(-c2ccccc2)n1 | i | -4 | 1 | -3 | 10 | nt
N#Cc1ccccc1NC(=O)CN1C(=O)NC(Cc2c[nH]c3ccccc23)C1=O (stereo not given) | nt | nt | 3 | -36 | 1 | nt
NCC(c1ccccc1)c1c[nH]c2ccccc12 (stereo not given) | i | 6 | 11 | 26 | 26 | nt
O=C1CNC(=O)N1 | i | -9 | 9 | 8 | -15 | nt
Cc1cccc(-n2nc3c(c2NC(=O)C(C)C)CS(=O)(=O)C3)c1C | i | 15 | -7 | 11 | 8 | nt
N=C1SC(CC(=O)Nc2ccc([N+](=O)[O-])cc2)C(=O)N1c1ccccc1 (stereo not given) | i | -2 | 57* | -9 | 5 | 9
CCOc1ccccc1N/C(=C(/C(Cl)=C(Cl)Cl)[N+](=O)[O-])n1cncn1 | nt | 3 | 17 | 15 | 19 | nt
COc1ccccc1C(=O)N(NC(=O)Oc1ccccc1)C(C)(C)C | i | -16 | -4 | 25 | 5 | nt
O=C(Nc1ccc(Cl)cc1)N1CCC(c2nc(-c3ccc(F)cc3)no2)CC1 | i | 8 | 48* | 32 | 20 | 10
Cc1cccc(/C(N)=N/OC(=O)N2CCOCC2)c1 | i | 10 | 2 | -3 | 9 | nt
O=C(NCCc1ccccn1)c1cc2ccccc2o1 | i | 13 | -6 | -5 | -6 | nt
CC(C)Cn1[nH]c2c3c(ccc2c1=O)C(=O)c1ccccc1C3=O | i | -7 | 58* | 24 | 28 | 49*
CC(=O)NC/C(C)=N\Nc1ccc([N+](=O)[O-])cc1 | i | -6 | 49* | 31 | 5 | -33
O=C(c1cc(-c2cccc(Cl)c2)on1)N1CCCCCC1 | i | 15 | 21 | -9 | 31 | nt
O=C(c1ccccc1F)N(NC(=O)C(O)(c1ccccc1)c1ccccc1)c1ccccc1 | i | 12 | 21 | 27 | 27 | nt
COC(=O)CSc1nnc(C)n1-c1ccc(C)cc1 | i | 0 | 5 | 16 | 9 | nt
COc1ccccc1N1CCN(C(=O)c2ccc3nc(-c4ccco4)c(-c4ccco4)nc3c2)CC1 | i | nt | 41* | 26 | 20 | 15
CC(=O)c1ccc(OC(=O)N(c2ccccc2)c2ccccc2)cc1 | i | 4 | 63* | 25 | 39 | 9
CC(=O)c1cccc(NC(=S)NCCCCc2ccccc2)c1 | i | 9 | 41* | 28 | 33 | -16
CC(Sc1ncccn1)C(=O)Nc1ccc2c(c1)OCO2 (stereo not given) | nt | -12 | 9 | 2 | 9 | nt
SMILES | Rce1 inhib | PfHsp90 set2 | TIM10 inh | tim10-1 inh | tim23-1 inh | tim10 confirm
COc1ccc(C(=O)NCCS(=O)(=O)NC2CCCC2)cc1 | i | 24 | 41* | -2 | 6 | 3
CC(=O)c1cccc(CN2CCN(CC(C)C)C(CCO)C2)c1 (stereo not given) | i | 9 | -1 | 6 | 2 | nt
COc1ccccc1N1CCN(CC(=O)Nc2ccccc2C(=O)NCCc2ccccc2)CC1 | nt | -8 | 13 | 20 | 25 | nt
CC(O)C(NC=C1C(=O)OC(C)(C)OC1=O)C(=O)O (stereo not given) | i | -4 | -11 | 11 | 9 | nt
CN(C1CCCCC1)S(=O)(=O)c1ccc(NC(=S)NC(=O)c2cccs2)cc1 | i | 43 | 51* | 33 | 38 | 36*
Cc1cc(/C=C\c2ccccc2)nc2ccccc12 | nt | -93 | 53* | 5 | 21 | 62*
Cc1ccc(C(=O)NC(=S)Nc2ccccc2C(F)(F)F)cc1 | i | -19 | 40* | 26 | 28 | 12
Cc1ccc(NC(=O)CN2C(=O)c3ccccc3C2=O)c(C)c1 | nt | -16 | 97* | -25 | -13 | 1
Cn1ccsc1=NC(=O)c1cccc(OC(F)F)c1 | i | 23 | 5 | 4 | 13 | nt
COC(=O)C1=CNC=C(C(=O)OC)C1c1ccccc1Cl | nt | 0 | 1 | 23 | 12 | nt
CCOC(=O)Cn1c(COc2ccccc2OC)[n+](C)c2ccccc21 | i | nt | 10 | -6 | 8 | nt
N#C/C(=C\c1ccc([N+](=O)[O-])o1)c1nc2ccccc2[nH]1 | nt | nt | 59* | 28 | -144 | 66*
O=C1CCCCCN1C(=O)c1ccccc1 | nt | 11 | nt | nt | nt | nt
Cc1cccc(N2C(=N)SCC2=O)c1C | i | -15 | -12 | 16 | 11 | nt
COC(=O)c1c(NC(=O)COc2ccc(Cl)cc2)sc2c1CC(C)(C)NC2(C)C | i | 7 | 46* | 39 | 44 | 31
N#Cc1nc(COc2ccccc2)oc1N1CCCCCC1 | i | -11 | 75* | 18 | 18 | 4
c1ccc(-c2csc(Nc3ccc4c(c3)OCCO4)n2)cc1 | i | -13 | 41* | 37 | 32 | 5
Cc1ccccc1NC(=O)c1ccc(Cl)c(NC(=O)c2cccnc2)c1 | i | nt | 5 | -1 | 3 | nt
CN(CCCNS(=O)(=O)c1cccc2cccnc12)Cc1ccccc1 | i | 13 | 5 | 5 | 0 | nt
COc1ccc(C(=O)NC(=S)NCc2ccco2)cc1OC | i | 0 | 19 | 38 | -22 | nt
CCOC(=O)c1cnc2c(ccc3ccccc32)c1NCCO | i | 3 | 61* | 38 | 49 | 69*
